Test results from the supplement of paper PMC9801561.
± gives the standard deviation of the averaged measurements.

The compounds below were run on Escherichia coli Nissle 1917 (assay: area under OmniLog respiration curve over 48 h (OmniLog units x h); higher = more growth / nutrient utilisation; extreme values may be limits of the assay). Settings: nutrient role: C-Source, amino acid; incubation: 48 h, 37 °C.

| SMILES | area under OmniLog respiration curve |
| --- | --- |
| C[C@H](N)C(=O)NCC(=O)O | 7280 ± 620 |
| N[C@@H](Cc1c[nH]cn1)C(=O)O [L-Histidine] | 4.72 |
| C[C@@H](O)[C@H](N)C(=O)O [L-Threonine] | 7940 ± 380 |
| N[C@@H](CC(=O)O)C(=O)O [L-Aspartic acid] | 8900 ± 710 |
| NCCCC[C@H](N)C(=O)O [L-Lysine] | 10.5 ± 10 |
| NCC(=O)O [Glycine] | 4.72 |
| CSCC[C@H](N)C(=O)O [L-Methionine] | 33.3 ± 28 |
| N[C@@H](CCC(=O)O)C(=O)O [L-Glutamic acid] | 7390 ± 830 |
| C[C@@H](N)C(=O)O [D-Alanine] | 7620 ± 460 |
| C[C@H](N)C(=O)O [L-Alanine] | 8160 ± 580 |
| CC[C@H](C)[C@H](N)C(=O)O [L-Isoleucine] | 11.5 ± 6.6 |
| NC(=O)CC[C@H](N)C(=O)O [L-Glutamine] | 8360 ± 610 |
| N=C(N)NCCC[C@H](N)C(=O)O [L-Arginine] | 4.72 |
| O=C1CC[C@@H](C(=O)O)N1 [L-Pyroglutamic acid] | 6.07 ± 1.2 |
| NCC(=O)N[C@@H](CCC(=O)O)C(=O)O | 7660 ± 620 |
| CC(=O)N[C@@H](CCC(=O)O)C(=O)O [N-Acetyl-L-Glutamic acid] | 4.72 |
| N[C@H](CO)C(=O)O [D-Serine] | 9490 ± 1100 |
| N[C@@H](Cc1ccccc1)C(=O)O [L-Phenylalanine] | 8.61 ± 5.9 |
| CC(C)[C@H](N)C(=O)O [L-Valine] | 5.38 ± 1.1 |
| CC(C)C[C@H](N)C(=O)O [L-Leucine] | 15.5 ± 9.5 |
| O=C(O)[C@@H]1CCCN1 [L-Proline] | 8520 ± 530 |
| NCCC[C@H](N)C(=O)O [L-Ornithine] | 34.5 ± 27 |
| NC(=O)C[C@H](N)C(=O)O [L-Asparagine] | 8660 ± 760 |
| N[C@@H](CO)C(=O)O [L-Serine] | 8500 ± 700 |

Same assay, conditions: nutrient role: C-Source, carbohydrate; incubation: 48 h, 37 °C

| SMILES | area under OmniLog respiration curve |
| --- | --- |
| Cc1cn([C@H]2C[C@H](O)[C@@H](CO)O2)c(=O)[nH]c1=O [Thymidine] | 9560 ± 710 |
| CC(=O)N[C@@H]1C(O)O[C@H](CO)[C@@H](O)[C@@H]1O (stereo partly drawn) [N-Acetyl-D-Mannosamine] | 7300 ± 450 |
| CC(=O)N[C@H]1C(O)O[C@H](CO)[C@H](O)[C@@H]1O (stereo partly drawn) [N-Acetyl-D-Galactosamine] | 8120 ± 580 |
| O=P(O)(O)OC[C@H](O)CO (racemic) [DL-a-Glycerol Phosphate] | 7910 ± 780 |
| N[C@H]1C(O)O[C@H](CO)[C@@H](O)[C@@H]1O (stereo partly drawn) [D-Glucosamine] | 8060 ± 400 |
| O=C[C@H](O)[C@@H](O)[C@H](O)[C@H](O)COP(=O)(O)O [D-Glucose-6-Phosphate] | 10100 ± 940 |
| O=P(O)(O)O[C@H]1O[C@H](CO)[C@@H](O)[C@H](O)[C@H]1O [D-Glucose-1-Phosphate] | 8850 ± 750 |
| O=c1ccn([C@@H]2O[C@H](CO)[C@@H](O)[C@H]2O)c(=O)[nH]1 [Uridine] | 9200 ± 570 |
| CC(=O)N[C@@H]1[C@@H](O)[C@H](O)[C@@H](CO)O[C@@H]1O [N-Acetyl-D-Glucosamine] | 7820 ± 520 |
| Nc1ncnc2c1ncn2[C@@H]1O[C@H](CO)[C@@H](O)[C@H]1O [Adenosine] | 9110 ± 480 |
| O=c1[nH]cnc2c1ncn2[C@@H]1O[C@H](CO)[C@@H](O)[C@H]1O [Inosine] | 9540 ± 290 |

Same assay, conditions: nutrient role: sole nitrogen source (pyruvate carbon); incubation: 48 h, 37 °C

| SMILES | area under OmniLog respiration curve |
| --- | --- |
| Cc1cn([C@H]2C[C@H](O)[C@@H](CO)O2)c(=O)[nH]c1=O [Thymidine] | 4.72 |
| C[C@H](N)C(=O)NCC(=O)O | 8020 ± 1200 |
| N[C@@H](Cc1c[nH]cn1)C(=O)O [L-Histidine] | 4.72 |
| C[C@@H](O)[C@H](N)C(=O)O [L-Threonine] | 3190 ± 1200 |
| N[C@@H](CC(=O)O)C(=O)O [L-Aspartic acid] | 8720 ± 1400 |
| NCCCC[C@H](N)C(=O)O [L-Lysine] | 301 ± 240 |
| NCC(=O)O [Glycine] | 4420 ± 1100 |
| CSCC[C@H](N)C(=O)O [L-Methionine] | 4200 ± 940 |
| N[C@@H](CCC(=O)O)C(=O)O [L-Glutamic acid] | 7860 ± 1300 |
| CC(=O)N[C@@H]1C(O)O[C@H](CO)[C@@H](O)[C@@H]1O (stereo partly drawn) [N-Acetyl-D-Mannosamine] | 1040 ± 740 |
| CC(=O)N[C@H]1C(O)O[C@H](CO)[C@H](O)[C@@H]1O (stereo partly drawn) [N-Acetyl-D-Galactosamine] | 992 ± 1000 |
| N[C@H]1C(O)O[C@H](CO)[C@@H](O)[C@@H]1O (stereo partly drawn) [D-Glucosamine] | 2180 ± 1100 |
| C[C@@H](N)C(=O)O [D-Alanine] | 6690 ± 1200 |
| C[C@H](N)C(=O)O [L-Alanine] | 7330 ± 1200 |
| NCCCC(=O)O [g-Amino-N-Butyric acid] | 2000 ± 1100 |
| CC[C@H](C)[C@H](N)C(=O)O [L-Isoleucine] | 64.6 ± 81 |
| NC(=O)CC[C@H](N)C(=O)O [L-Glutamine] | 8560 ± 1200 |
| CSCC[C@H](NC(=O)CN)C(=O)O | 5710 ± 1300 |

| SMILES | area under OmniLog respiration curve |
| --- | --- |
| N=C(N)NCCC[C@H](N)C(=O)O [L-Arginine] | 7500 ± 1400 |
| O=C1CC[C@@H](C(=O)O)N1 [L-Pyroglutamic acid] | 4.72 |
| NCC(=O)N[C@@H](CCC(=O)O)C(=O)O | 7640 ± 1700 |
| CC(=O)N[C@@H](CCC(=O)O)C(=O)O [N-Acetyl-L-Glutamic acid] | 4.72 |
| N[C@H](CO)C(=O)O [D-Serine] | 7130 ± 1200 |
| N[C@@H](Cc1ccccc1)C(=O)O [L-Phenylalanine] | 4290 ± 1100 |
| CC(N)=O [Acetamide] | 26.4 ± 38 |
| CC(C)[C@H](N)C(=O)O [L-Valine] | 2650 ± 990 |
| CC(C)C[C@H](N)C(=O)O [L-Leucine] | 804 ± 870 |
| NC(=O)[C@H]1O[C@@H](O)[C@H](O)[C@@H](O)[C@@H]1O [Glucuronamide] | 2520 ± 1200 |
| O=C(O)[C@@H]1CCCN1 [L-Proline] | 4840 ± 1100 |
| O=c1ccn([C@@H]2O[C@H](CO)[C@@H](O)[C@H]2O)c(=O)[nH]1 [Uridine] | 8.86 ± 7.2 |
| CC(=O)N[C@@H]1[C@@H](O)[C@H](O)[C@@H](CO)O[C@@H]1O [N-Acetyl-D-Glucosamine] | 1070 ± 1100 |
| Nc1ncnc2c1ncn2[C@@H]1O[C@H](CO)[C@@H](O)[C@H]1O [Adenosine] | 6810 ± 990 |
| NCCC[C@H](N)C(=O)O [L-Ornithine] | 2670 ± 1300 |
| NC(=O)C[C@H](N)C(=O)O [L-Asparagine] | 8770 ± 1400 |
| O=c1[nH]cnc2c1ncn2[C@@H]1O[C@H](CO)[C@@H](O)[C@H]1O [Inosine] | 24.8 ± 35 |
| N[C@@H](CO)C(=O)O [L-Serine] | 7360 ± 1300 |
